The test system of assay [1] is Proto-oncogene tyrosine-protein kinase receptor Ret (Homo sapiens), P07949 [Y791F]. To be noted: at 1 µM.
Assay [2] addresses Macrophage-stimulating protein receptor (Homo sapiens) (UniProt Q04912). To be noted: at 0.1 µM.
For assay [3] the target is unchanged. To be noted: at 1 µM.
The target in assay [4] is Proto-oncogene tyrosine-protein kinase ROS (Homo sapiens) (UniProt P08922). To be noted: at 0.1 µM.
For assay [5] the target is unchanged. The conditions noted are these: at 1 µM.
Assay [6] concerns the target Proto-oncogene tyrosine-protein kinase Src (Homo sapiens) (UniProt P12931). To be noted: at 0.1 µM.
Assay [7] has the same target. To be noted: at 1 µM.
For assay [8], the target named is Tyrosine-protein kinase Srms (Homo sapiens) (UniProt Q9H3Y6). To be noted: at 0.1 µM.
Sequence of Tyrosine-protein kinase Srms (Homo sapiens) (Q9H3Y6 whole entry): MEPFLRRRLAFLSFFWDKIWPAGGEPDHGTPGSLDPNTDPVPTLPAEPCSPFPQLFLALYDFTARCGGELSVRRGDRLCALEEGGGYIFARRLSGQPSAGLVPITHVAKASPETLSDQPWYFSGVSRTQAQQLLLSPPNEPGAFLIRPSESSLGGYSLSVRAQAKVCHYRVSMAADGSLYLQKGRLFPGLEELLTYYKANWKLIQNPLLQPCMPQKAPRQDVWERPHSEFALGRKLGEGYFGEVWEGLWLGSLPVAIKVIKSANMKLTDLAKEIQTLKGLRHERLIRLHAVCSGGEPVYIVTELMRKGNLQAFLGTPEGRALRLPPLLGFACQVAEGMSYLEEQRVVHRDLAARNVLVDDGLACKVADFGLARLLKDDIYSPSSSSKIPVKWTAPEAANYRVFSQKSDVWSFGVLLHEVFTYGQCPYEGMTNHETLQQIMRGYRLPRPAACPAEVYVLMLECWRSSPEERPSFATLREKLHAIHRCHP
Assay [9] shares this target. The conditions noted are these: at 1 µM.
The target in assay [10] is Tyrosine-protein kinase SYK (Homo sapiens) (UniProt P43405). The conditions noted are these: at 0.1 µM.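 Also: reported percentages are mean inhibition values for SYK.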

The text below walks through data of ChEMBL document CHEMBL1961873, “Compounds: GSK PKIS; Assays: Nanosyn kinase panel” (2012).

Sequence of Proto-oncogene tyrosine-protein kinase ROS (Homo sapiens) (P08922 whole entry): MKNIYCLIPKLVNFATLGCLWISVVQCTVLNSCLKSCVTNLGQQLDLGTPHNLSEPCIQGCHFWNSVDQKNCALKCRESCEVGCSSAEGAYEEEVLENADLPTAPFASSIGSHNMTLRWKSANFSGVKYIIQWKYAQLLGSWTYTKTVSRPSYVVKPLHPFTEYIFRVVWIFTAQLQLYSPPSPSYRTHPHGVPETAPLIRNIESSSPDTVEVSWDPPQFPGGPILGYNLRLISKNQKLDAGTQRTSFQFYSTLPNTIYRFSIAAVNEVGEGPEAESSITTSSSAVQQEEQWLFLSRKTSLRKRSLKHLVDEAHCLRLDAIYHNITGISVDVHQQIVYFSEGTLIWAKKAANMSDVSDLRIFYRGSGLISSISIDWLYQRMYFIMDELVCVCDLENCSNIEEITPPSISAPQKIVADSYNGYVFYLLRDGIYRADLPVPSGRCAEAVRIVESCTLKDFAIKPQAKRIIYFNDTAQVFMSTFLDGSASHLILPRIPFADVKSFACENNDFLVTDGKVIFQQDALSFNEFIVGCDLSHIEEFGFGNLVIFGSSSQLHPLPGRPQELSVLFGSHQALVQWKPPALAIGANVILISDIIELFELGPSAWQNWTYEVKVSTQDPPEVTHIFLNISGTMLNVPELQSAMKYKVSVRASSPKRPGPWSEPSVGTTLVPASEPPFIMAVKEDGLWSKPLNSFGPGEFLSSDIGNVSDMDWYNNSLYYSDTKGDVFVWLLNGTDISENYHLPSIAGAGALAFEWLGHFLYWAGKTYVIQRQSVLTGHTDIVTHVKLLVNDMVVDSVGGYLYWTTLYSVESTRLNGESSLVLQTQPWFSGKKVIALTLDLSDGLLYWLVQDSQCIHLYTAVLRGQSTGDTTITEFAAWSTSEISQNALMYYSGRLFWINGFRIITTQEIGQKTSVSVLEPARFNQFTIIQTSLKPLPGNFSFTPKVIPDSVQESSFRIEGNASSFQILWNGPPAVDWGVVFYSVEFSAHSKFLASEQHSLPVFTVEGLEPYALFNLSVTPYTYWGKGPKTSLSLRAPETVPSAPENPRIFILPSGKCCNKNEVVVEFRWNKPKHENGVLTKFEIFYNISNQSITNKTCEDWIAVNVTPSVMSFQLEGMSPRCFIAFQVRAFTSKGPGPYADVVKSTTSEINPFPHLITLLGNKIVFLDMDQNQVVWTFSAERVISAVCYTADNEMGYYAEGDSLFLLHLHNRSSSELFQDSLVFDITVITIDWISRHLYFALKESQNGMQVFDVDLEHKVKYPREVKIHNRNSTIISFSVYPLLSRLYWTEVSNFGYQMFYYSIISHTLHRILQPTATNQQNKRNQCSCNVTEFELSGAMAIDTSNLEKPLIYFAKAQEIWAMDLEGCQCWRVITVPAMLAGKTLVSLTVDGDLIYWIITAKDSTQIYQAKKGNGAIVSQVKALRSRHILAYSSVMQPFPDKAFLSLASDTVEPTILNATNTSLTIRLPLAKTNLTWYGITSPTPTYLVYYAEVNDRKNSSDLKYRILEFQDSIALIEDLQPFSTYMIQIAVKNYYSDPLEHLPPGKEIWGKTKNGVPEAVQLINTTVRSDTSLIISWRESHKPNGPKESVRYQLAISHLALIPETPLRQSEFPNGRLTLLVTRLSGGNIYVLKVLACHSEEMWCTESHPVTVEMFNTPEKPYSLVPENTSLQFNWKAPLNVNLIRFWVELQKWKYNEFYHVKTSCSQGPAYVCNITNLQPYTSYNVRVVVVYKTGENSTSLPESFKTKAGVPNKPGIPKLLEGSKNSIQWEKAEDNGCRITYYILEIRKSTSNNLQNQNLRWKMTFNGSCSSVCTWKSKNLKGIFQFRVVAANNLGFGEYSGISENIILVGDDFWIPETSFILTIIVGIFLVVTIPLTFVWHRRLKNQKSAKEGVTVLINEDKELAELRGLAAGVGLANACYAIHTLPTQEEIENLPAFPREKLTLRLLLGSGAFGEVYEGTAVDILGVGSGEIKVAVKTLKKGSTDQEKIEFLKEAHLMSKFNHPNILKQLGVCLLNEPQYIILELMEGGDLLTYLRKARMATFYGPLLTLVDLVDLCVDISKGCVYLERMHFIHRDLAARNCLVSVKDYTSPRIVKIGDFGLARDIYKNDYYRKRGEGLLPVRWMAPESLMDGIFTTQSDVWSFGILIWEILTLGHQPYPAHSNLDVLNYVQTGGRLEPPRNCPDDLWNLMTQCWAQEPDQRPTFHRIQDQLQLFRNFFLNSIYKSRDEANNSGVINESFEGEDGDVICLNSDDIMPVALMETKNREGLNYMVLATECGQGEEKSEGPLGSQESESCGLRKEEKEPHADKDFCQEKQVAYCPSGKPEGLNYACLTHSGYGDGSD
Sequence of Proto-oncogene tyrosine-protein kinase Src (Homo sapiens) (P12931 2-536 limits assumed): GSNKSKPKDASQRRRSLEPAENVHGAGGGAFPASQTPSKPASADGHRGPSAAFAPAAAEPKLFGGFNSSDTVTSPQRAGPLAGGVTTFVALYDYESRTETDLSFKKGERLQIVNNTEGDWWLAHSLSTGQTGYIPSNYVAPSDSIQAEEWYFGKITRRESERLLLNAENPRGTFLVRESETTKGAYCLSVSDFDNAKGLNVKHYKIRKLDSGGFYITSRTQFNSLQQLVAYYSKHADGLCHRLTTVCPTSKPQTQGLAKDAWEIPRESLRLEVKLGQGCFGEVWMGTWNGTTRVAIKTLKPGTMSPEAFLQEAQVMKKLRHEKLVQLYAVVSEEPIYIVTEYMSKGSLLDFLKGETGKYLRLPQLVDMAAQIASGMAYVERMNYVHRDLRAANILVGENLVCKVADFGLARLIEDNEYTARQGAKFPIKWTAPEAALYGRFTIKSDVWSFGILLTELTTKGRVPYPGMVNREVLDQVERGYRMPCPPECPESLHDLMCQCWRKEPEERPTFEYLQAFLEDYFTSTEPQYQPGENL
Sequence of Proto-oncogene tyrosine-protein kinase receptor Ret (Homo sapiens), P07949 [Y791F] (P07949 whole entry Y791F): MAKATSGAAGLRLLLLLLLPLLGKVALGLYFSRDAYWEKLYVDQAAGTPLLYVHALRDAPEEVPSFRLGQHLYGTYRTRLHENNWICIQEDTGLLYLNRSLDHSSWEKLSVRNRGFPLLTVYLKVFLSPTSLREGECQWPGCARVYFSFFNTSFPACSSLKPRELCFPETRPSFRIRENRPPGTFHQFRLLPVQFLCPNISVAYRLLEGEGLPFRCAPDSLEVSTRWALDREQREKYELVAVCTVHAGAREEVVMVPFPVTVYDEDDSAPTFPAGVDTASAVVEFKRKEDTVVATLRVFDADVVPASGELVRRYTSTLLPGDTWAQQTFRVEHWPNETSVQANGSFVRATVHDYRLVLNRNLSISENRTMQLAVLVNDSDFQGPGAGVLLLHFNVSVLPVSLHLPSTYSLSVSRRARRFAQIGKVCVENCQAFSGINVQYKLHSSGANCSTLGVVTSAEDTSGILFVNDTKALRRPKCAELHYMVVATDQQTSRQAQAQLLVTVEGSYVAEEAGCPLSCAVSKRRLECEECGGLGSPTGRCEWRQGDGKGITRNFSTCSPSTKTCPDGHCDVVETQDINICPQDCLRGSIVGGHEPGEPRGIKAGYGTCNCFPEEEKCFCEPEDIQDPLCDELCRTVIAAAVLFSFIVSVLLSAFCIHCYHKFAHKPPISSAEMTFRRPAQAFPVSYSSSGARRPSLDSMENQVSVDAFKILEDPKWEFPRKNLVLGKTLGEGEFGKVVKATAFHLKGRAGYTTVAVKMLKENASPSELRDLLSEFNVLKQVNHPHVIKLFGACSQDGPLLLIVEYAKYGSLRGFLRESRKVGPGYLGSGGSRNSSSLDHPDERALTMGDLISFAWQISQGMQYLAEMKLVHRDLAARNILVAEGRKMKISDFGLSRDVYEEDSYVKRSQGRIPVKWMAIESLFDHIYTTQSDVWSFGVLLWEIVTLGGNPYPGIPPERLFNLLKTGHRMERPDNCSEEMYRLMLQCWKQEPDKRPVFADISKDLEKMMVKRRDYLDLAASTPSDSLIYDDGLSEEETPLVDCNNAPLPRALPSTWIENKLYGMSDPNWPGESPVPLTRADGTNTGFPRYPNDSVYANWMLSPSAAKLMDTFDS

Consider `COc1ccc2cc(-c3c(-c4ccncc4)nc(-c4ccc([S+](C)[O-])cc4)n3C)ccc2c1` (stereo not given), for which the inhibition in assay [1] is -4.94%; in assay [2], 4.56%; in assay [3] it was 4.27%; in assay [4] it was 4.08%; in assay [5], 5.77%; in [6], 4.77%. Moreover, the inhibition in [7] is 8.58%; in assay [8], -0.98%; in assay [9], -1.29%; in assay [10], -1.34%.
In the case of `c1cnn2ncc(-c3ccnc(Nc4ccc5c(c4)OCCO5)n3)c2c1`, the inhibition in assay [1] is 26.2%; in assay [2], 4.39%; in [3], 16.8%; in assay [4], 79.9%; in assay [5] it was 82.7%; in [6], -0.83%. The inhibition was 32.3% in [7], -0.57% in [8], 1.78% in assay [9] and -8.51% in assay [10].
For the molecule `[O-][S+]1CCN(Cc2ccc(-c3ccc4ncnc(Nc5ccc(OCc6ccccc6)c(F)c5)c4c3)o2)CC1`, the inhibition amounted to 5.92% in assay [1]; 2.75% in [2]; 7.9% in assay [3]; 3.51% in [4]; 1.61% in [5]; 5.28% in assay [6]. The inhibition was 8.51% in assay [7], -1.06% in [8], -3.12% in assay [9] and -2.3% in assay [10].
Take `COc1cc2c(cc1Nc1nc(N3CCc4ccccc43)c3cc[nH]c3n1)N(C(=O)CN(C)C)CC2`: the inhibition in [1] was 8.94%; in assay [2] it was -4.18%; in assay [3] it was 4.66%; in [4], 70.2%; in [5] it was 79.2%; in [6], 1.56%. The inhibition is 8.12% in assay [7], 0.05% in assay [8], -1.29% in assay [9] and 0.91% in assay [10].
With `CCCN1CCC=C(c2ccc(Nc3nc(Nc4ccccc4C(N)=O)c4cc[nH]c4n3)c(C)c2)C1`, the inhibition in assay [1] came to 25.8%; in assay [2] it was 7.2%; in [3] it was 11.6%; in [4] it was 24.3%; in assay [5] it was 61.2%; in [6], 8.87%. Besides, the inhibition in assay [7] is 17.4%; in assay [8] it was -3.15%; in [9], 0.8%; in assay [10], -0.42%.
Consider `NS(=O)(=O)c1cccc(-c2ccc3c(NC(=O)C4CC4)n[nH]c3c2)c1`, for which the inhibition was -2.02% in [1]; 6.3% in assay [2]; 3.46% in assay [3]; 3.46% in [4]; 5% in [5]; -4.15% in [6]. Also, the inhibition was -1.21% in assay [7], -0.76% in assay [8], -1.91% in [9] and -1.3% in assay [10].
Consider `O=C1NC(=O)C(c2cccc(Cl)c2)=C1Nc1ccc(O)c(Cl)c1`, for which the inhibition is 2.96% in [1]; -9.4% in assay [2]; 6% in [3]; 1.16% in assay [4]; 7.24% in [5]; 3.33% in [6]. The inhibition is 5.62% in assay [7], -0.46% in [8], -1.95% in assay [9] and 1.76% in [10].
As for `Nc1nc(-c2ccc3c(c2)C(=Cc2cc(Br)c(O)c(Br)c2)C(=O)N3)cs1`, the inhibition in [1] is 7.25%; in [2] it was -0.43%; in assay [3] it was 2.87%; in [4], 2.9%; in assay [5], 7.73%; in [6], 0.53%. Besides, the inhibition is -0.25% in [7], 9.94% in assay [8], 53% in [9] and 1.06% in assay [10].
In the case of `CC1=C(C(=O)Nc2ccc3[nH]ncc3c2)C(c2ccc3ccccc3c2)CC(=O)N1` (stereo not given), the inhibition in assay [1] was 60.5%; in assay [2], 34%; in assay [3], 67.5%; in assay [4] it was 7.1%; in assay [5] it was 14.5%; in assay [6], 13%. Further, the inhibition in [7] is 64.9%; in assay [8] it was 1.12%; in assay [9] it was 1.41%; in assay [10], 2.43%.
Regarding `O=C1NC(=O)C(N2CCc3ccccc32)=C1c1ccc(Cl)cc1`, the inhibition is 10.4% in [1]; -2.48% in assay [2]; 2.52% in assay [3]; 10.9% in [4]; 14.1% in assay [5]; 5.94% in assay [6]. For the same molecule, the inhibition in [7] is 15.5%; in assay [8], -2.77%; in [9], 0.25%; in assay [10], -4.42%.
Turning to `CS(=O)(=O)CCNCc1ccc(-c2ccc3ncnc(Nc4ccc(OCc5cccc(F)c5)c(C(F)(F)F)c4)c3c2)o1`, the inhibition was 3.86% in [1]; 3.73% in assay [2]; 5% in assay [3]; 6.01% in assay [4]; 4.01% in assay [5]; -1.31% in assay [6]. In addition, the inhibition in assay [7] was 8.28%; in assay [8], -1.21%; in assay [9] it was -1.42%; in [10], -6.45%.
Consider `COc1cc2ncn(-c3cc(OCc4ccccc4Cl)c(C(N)=O)s3)c2cc1OC`, for which the inhibition in assay [1] is 60.2%; in assay [2], 0.23%; in assay [3], 13.3%; in [4] it was 9.59%; in [5] it was 29.2%; in assay [6], 20.5%. Moreover, the inhibition in assay [7] is 20.9%; in assay [8], 2.74%; in assay [9] it was 7.95%; in assay [10], -2.2%.
Take `COc1cc2ncn(-c3cc(O[C@@H](C)c4ccccc4Cl)c(C(N)=O)s3)c2cc1OC`: the inhibition was 72% in assay [1]; -0.14% in assay [2]; 2.55% in assay [3]; 5.59% in [4]; 29.1% in [5]; 10.3% in assay [6]. Besides, the inhibition in assay [7] is 30.1%; in assay [8] it was -3.6%; in assay [9], -1.13%; in assay [10] it was -2.93%.
`Cc1ccc(NC(=O)c2ccnc(N3CCCC3)c2)cc1-c1ccc(C(=O)NCC2CC2)cc1`: the inhibition came out at 11.4% in assay [1]; 8.6% in assay [2]; 6.95% in [3]; 6.76% in assay [4]; 12% in assay [5]; 4.44% in [6]. The inhibition in [7] was 9.16%; in [8], -3.02%; in assay [9], -4.02%; in [10] it was -0.79%.
As to `Cc1nn(C)c2cc(N(C)c3ccnc(Nc4cccc(S(N)(=O)=O)c4)n3)ccc12`, the inhibition was found to be 46.8% in assay [1]; 5.47% in assay [2]; 22.4% in assay [3]; 63.2% in assay [4]; 80.2% in assay [5]; 11.1% in assay [6]. Moreover, the inhibition in [7] was 49.5%; in assay [8], 0.83%; in assay [9] it was 9.11%; in assay [10], -6.41%.
For `Fc1cccc(COc2ccc(Nc3ncnc4cc(-c5ccc[nH]5)sc34)cc2Cl)c1`, the inhibition came out at 15.8% in assay [1]; 4.56% in [2]; 4.33% in assay [3]; 9.9% in assay [4]; 12.1% in assay [5]; 3.22% in assay [6]. Besides, the inhibition in assay [7] was 6.79%; in assay [8], -0.83%; in assay [9] it was 1.08%; in [10], 1.5%.
With `CCn1c(-c2nonc2N)nc2c(C#CC(C)(C)O)nc(OC[C@@H](N)c3ccccc3)cc21`, the inhibition in [1] stood at 47.4%; in [2], 11.5%; in assay [3], 6.11%; in assay [4], 2.07%; in [5], 11.2%; in assay [6] it was 2.45%. The inhibition was 0.1% in assay [7], 1.94% in assay [8], 5.92% in assay [9] and -1.58% in [10].
